Test results taken from PubChem BioAssay.
Where “and” joins values, the source holds several entries; their conditions need not be identical. Equal values may be shown once. Calls of active or inactive are those of the source. Cut-off read from the data, not from the text of the source, unless noted: active = inhibition above about 80%; inactive = the rest.

What was measured:
[1] = tested on: Aerobactin synthetase IucA (Klebsiella pneumoniae); assay: IucA aerobactin synthetase inhibitors, biochemical, Tocris library, absorbance (AID 1345561; call rule not given here;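 note: 100% = enzyme without compound and 0% = no enzyme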); details: purified IucA enzyme assay, absorbance (OD) read-out; stronger effect = lower value;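 tested at 8 µM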
[2] = sensitizers of A549 cells to miR-34 induction, primary screen, imaging, A549 dox-inducible miR-34, nuclei and caspase counts (AID 1347080;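 active = compounds whose cell count with miR-34 switched on is under 0.7 times the count with it off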); details: A549 miR-34 inducible, Hoechst nuclei count, 48 h
[3] = survival rescue of mitochondrial mutant cells in low glucose, primary screen, MELAS cybrids, Rieske KO mouse fibroblasts, CellTiter-Glo (AID 1508586;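 active = mean z-score across replicates of 1.96 or higher in either the MELAS or the Rieske mutant cell line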;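 note: z relative to plate mean and SD of compound and empty wells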)
[4] = viability rescue of complex I mutant cybrids, primary screen, cell-based, galactose medium, ATP luminescence (AID 1645843;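 active = z-score of at least 1.8 in each of two replicates, scored against plate mean and spread of sample wells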;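 note: positive z means more ATP and so rescue of galactose-driven cybrid death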); details: complex I mutant cybrid cells, 72 h, stronger effect = higher value
[5] = tested on: Hepatitis C virus NS3 helicase; assay: HCV NS3 helicase inhibitors, primary screen, biochemical, fluorescence polarization, LOPAC1280 library (AID 687035; in the data active = inhibition above about 37%); details: Purified HCV NS3 helicase, Cy5-dT15 ssDNA binding fluorescence polarization; stronger effect = higher value; concentration not given here
[6] = Cy5 fluorescence quenching or enhancement artefacts, artefact control for HCV NS3 helicase inhibitor project, biochemical, LOPAC1280 (AID 687037; call rule not given here); details: Cy5-DNA-NS3h complex fluorescence interference counterscreen
[7] = inhibitors of Cryptococcus chitosan production, flow cytometry, Cibacron Brilliant Red staining (AID 1347148; call rule not given here;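 note: compound exposure lasted three days at 37 degrees C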); details: Cryptococcus neoformans chitosan, stronger effect = lower value; at 10 µM unless noted
[8] = LFS_MB_P medulloblastoma growth inhibition, cell-based, chromothripsis tumors, cisplatin or BGB combos (AID 1671449); details: LFS_MB_P medulloblastoma cells;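 note: cells exposed for 96 hours; 0% = vehicle DMSO and 100% = killing by high DMSO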
[9] = HDN33 neuroblastoma growth inhibition, cell-based, chromothripsis tumors, cisplatin or BGB combos (AID 1671450); details: HDN33 neuroblastoma cells, stronger effect = higher value;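 note: cells exposed to compound for four days; 0% = vehicle DMSO and 100% = cell killing by high DMSO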
[10] = ICB984 medulloblastoma cell growth inhibition, synergistic combos for chromothripsis tumors, cisplatin or BGB combos (AID 1671451; call rule not given here;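 note: cells exposed for 96 hours before readout; 0% = vehicle DMSO and 100% = killing by high DMSO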); details: ICB984 medulloblastoma cells, drug combinations, stronger effect = higher value
[11] = LFS_MB_1R medulloblastoma cell growth inhibition, synergistic combos for chromothripsis tumors, cisplatin or BGB combos (AID 1671452); details: LFS_MB_1R medulloblastoma cells, stronger effect = higher value;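 note: cells exposed for 96 hours before readout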
[12] = HTB85 osteosarcoma cell growth inhibition, synergistic combos for chromothripsis tumors, BGB or cisplatin IC20 combos (AID 1671453); details: HTB85 osteosarcoma cells, drug combinations, stronger effect = higher value;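 note: cells exposed for 96 hours before readout; 0% = vehicle DMSO and 100% = high DMSO killing control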
[13] = CRL2098 osteosarcoma cell growth inhibition, synergistic combos for chromothripsis tumors, BGB or cisplatin IC20 combos (AID 1671454); details: CRL2098 osteosarcoma cells, drug combinations, stronger effect = higher value;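 note: cells exposed for 96 h before readout; 0% = vehicle DMSO and 100% = killing by high DMSO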
[14] = HD-MB03 medulloblastoma cell growth inhibition, synergistic combos for chromothripsis tumors, BGB or cisplatin IC20 combos (AID 1671455; in the data active = inhibition above about 83%;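 note: 0% = vehicle DMSO and 100% = high DMSO as cytotoxic control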); details: HD-MB03 medulloblastoma cells, stronger effect = higher value
[15] = UWB1.289 ovarian carcinoma cell growth inhibition, synergistic combos for chromothripsis tumors, BGB or cisplatin combos (AID 1671456); details: UWB1.289 ovarian carcinoma cells, stronger effect = higher value;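 note: cells exposed to compound for four days; 0% = vehicle DMSO and 100% = killing by high DMSO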
[16] = LFS_MB_2R medulloblastoma cell growth inhibition, synergistic combos for chromothripsis tumors, cisplatin combos (AID 1671457); details: LFS_MB_2R medulloblastoma cells, stronger effect = higher value;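 note: cells exposed to compound for four days before readout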
[17] = MDA-MB-436 breast carcinoma cell growth inhibition, synergistic combos for chromothripsis tumors, BGB or cisplatin combos (AID 1671458; call rule not given here;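 note: cells exposed for 96 hours; 0% = vehicle DMSO and 100% = killing by high DMSO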); details: MDA-MB-436 breast carcinoma growth inhibition, drug combinations, stronger effect = higher value
[18] = UWB1.289_BRCA1 ovarian cancer growth, cell-based, BGB or cisplatin combinations (AID 1671459); details: UWB1.289 BRCA1 ovarian carcinoma, drug combinations, stronger effect = higher value
[19] = human astrocyte viability loss, single and combined drugs, cytotoxicity control for chromothriptic childhood tumor combination screen, cell-based, BGB or cisplatin IC20 combos (AID 1671460); details: Human astrocytes, drug combinations, stronger effect = higher value;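 note: cells exposed to compounds for 96 hours before viability readout; 0% = vehicle and 100% = killing control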
[20] = growth inhibition of BT084 medulloblastoma cells, cell-based, ICGC_MB145, cisplatin and BGB IC40 combos (AID 1671461); details: drug combinations, stronger effect = higher value;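 note: cells exposed to drugs for 96 hours; 0% = vehicle DMSO and 100% = high DMSO full killing control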
[21] = growth inhibition of RCMB18 medulloblastoma cells, cell-based, cisplatin and BGB IC40 combos (AID 1671462); details: stronger effect = higher value;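 note: cells exposed to compound for four days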
[22] = growth inhibition of CRL1545 osteosarcoma cells, cell-based, cisplatin and BGB IC20 combos (AID 1671464); details: stronger effect = higher value;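 note: cells exposed to compound for 96 hours before readout; 0% = vehicle DMSO and 100% = high DMSO killing control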
[23] = stronger effect = lower value, cell number ratio, induced over uninduced
[24] = measured here: relative caspase fold change +Dox/-Dox
[25] = measured here: total cells with miR-34 induction, stronger effect = lower value
[26] = measured here: total cells without miR-34 induction
[27] = MELAS cybrid survival, CellTiter-Glo 48 h, stronger effect = higher value
[28] = Rieske KO mouse fibroblast survival, CellTiter-Glo 72 h
[29] = measured here: combination with BGB IC40, at 0.05 µM
[30] = measured here: with BGB IC20 combination, at 0.5 µM
[31] = measured here: with cisplatin IC20 combination, at 0.5 µM
[32] = measured here: combination with cisplatin, at 0.5 µM
[33] = measured here: combination with cisplatin, at 5 µM

## Cc1cc(F)c(Nc2ncnc3cc(OCc4ccccc4)ccc23)cc1O
[1]
  remaining activity: 105% (inactive)
[2]; [23]
  fold change: 0.94 (inactive) and 0.947 (inactive)
[2]; [24]
  fold change: 0.62 and 2.22
[2]; [25]
  cell count: 7080 and 7020
[2]; [26]
  cell count: 7530 and 7420
[3]; [27]
  z-score: 0.202 (inactive)
[3]; [28]
  z-score: 0.0931
[4]
  z-score: 1.85 (inactive)

## C1CCC(N=C(NC23CC4CC(CC(C4)C2)C3)N2CCOCC2)CC1
[5]
  inhibition: -4% (inactive)
[6]
  fluorescence ratio (interference): 1 (inactive)
[1]
  remaining activity: 116% (inactive)
[2]; [23]
  fold change: 0.989 (inactive)
[2]; [24]
  fold change: 0.888
[2]; [25]
  cell count: 8260
[2]; [26]
  cell count: 8350
[7]
  fold fluorescence: 11.7 [at 130.9 µM] (inactive)
[4]
  z-score: -0.33 (inactive)

## O=C(COc1cccc2c(=O)[nH]ccc12)c1ccccc1
[1]
  remaining activity: 129% (inactive)
[2]; [23]
  fold change: 0.93 (inactive) and 0.917 (inactive)
[2]; [24]
  fold change: 0.39 and 1.29
[2]; [25]
  cell count: 8870 and 8400
[2]; [26]
  cell count: 9530 and 9170
[3]; [27]
  z-score: -0.468 (inactive)
[3]; [28]
  z-score: 0.438
[4]
  z-score: -0.28 (inactive)
[8]; at 0.5 µM, stronger effect = higher value
  inhibition: -16.5% (inactive)
[8]; measured here: combination with BGB IC20, at 0.005 µM
  inhibition: -16.8%
[8]; measured here: combination with BGB IC40, at 0.005 µM
  inhibition: -36.3%
[8]; [29]
  inhibition: -53.7%
[8]; measured here: combination with cisplatin, at 0.5 µM, stronger effect = higher value
  inhibition: -36.1%
[8]; measured here: combination with cisplatin, at 5 µM, stronger effect = higher value
  inhibition: -39.6%
[9]; BGB combo, at 5 µM
  inhibition: -30.5%
[9]; at 0.5 µM
  inhibition: -19.3% (inactive)
[9]; cisplatin combo, at 5 µM
  inhibition: 0.128%
[9]; [30]
  inhibition: -14.4%
[9]; [31]
  inhibition: -33.6%
[9]; single agent, at 5 µM
  inhibition: 5.27%
[10]; BGB IC20 combo, at 0.005 µM
  inhibition: -2.15%
[10]; BGB IC40 combo, at 0.005 µM
  inhibition: -17.7%
[10]; BGB IC40 combo, at 0.05 µM
  inhibition: -10.1%
[10]; at 0.5 µM
  inhibition: -21.4% (inactive)
[10]; cisplatin combo, at 0.05 µM
  inhibition: -14.1%
[10]; cisplatin combo, at 0.5 µM
  inhibition: -12.6%
[10]; cisplatin combo, at 5 µM
  inhibition: -29.1%
[10]; measured here: 5 uM single agent, at 5 µM
  inhibition: -6.87%
[11]; at 0.5 µM
  inhibition: -3.67% (inactive)
[11]; [29]
  inhibition: 3.04%
[11]; [32]
  inhibition: 4.91%
[11]; [33]
  inhibition: -55.9%
[12]; at 0.5 µM
  inhibition: -2.5% (inactive)
[12]; measured here: with BGB IC20, at 0.5 µM
  inhibition: -2.96%
[12]; measured here: with BGB IC20, at 5 µM
  inhibition: -14.8%
[12]; measured here: with cisplatin IC20, at 0.5 µM
  inhibition: -15.8%
[12]; measured here: with cisplatin IC20, at 5 µM
  inhibition: -9.52%
[12]; single agent, at 5 µM
  inhibition: -11.8%
[13]; at 0.5 µM
  inhibition: -77.2% (inactive)
[13]; measured here: combination with BGB at IC20, at 0.5 µM
  inhibition: -43.7%
[13]; measured here: combination with cisplatin at IC20, at 0.5 µM
  inhibition: -122%
[14]; at 0.5 µM
  inhibition: -12.7% (inactive)
[14]; measured here: combo with BGB at IC20, at 0.5 µM
  inhibition: -9.35%
[14]; measured here: combo with cisplatin at IC20, at 0.5 µM
  inhibition: -24.1%
[15]; at 0.5 µM
  inhibition: -8.68% (inactive)
[15]; measured here: inhibition with BGB combination, at 0.05 µM
  inhibition: -22.4%
[15]; measured here: inhibition with cisplatin combination, at 0.05 µM
  inhibition: -23.8%
[16]; at 0.5 µM
  inhibition: -15.2% (inactive)
[16]; [32]
  inhibition: -23.3%
[16]; [33]
  inhibition: -11.3%
[17]; at 0.5 µM
  inhibition: -8.48% (inactive)
[17]; measured here: BGB combination, at 0.5 µM
  inhibition: -12.1%
[17]; measured here: BGB combination, at 5 µM
  inhibition: -20.7%
[17]; measured here: cisplatin combination, at 0.5 µM
  inhibition: -11.8%
[17]; measured here: cisplatin combination, at 5 µM
  inhibition: -15.5%
[18]; BGB combination, concentration series, at 5 µM
  inhibition: 17.1%
[18]; at 0.5 µM
  inhibition: -4.72% (inactive)
[18]; cisplatin combination, concentration series, at 5 µM
  inhibition: -1.24%
[19]; at 0.5 µM
  inhibition: 18.8% (inactive)
[19]; measured here: combo with BGB IC20, at 0.5 µM
  inhibition: 3.19%
[19]; measured here: combo with cisplatin IC20, at 0.5 µM
  inhibition: 27.2%
[20]; at 0.5 µM
  inhibition: -16.5% (inactive)
[20]; cisplatin combination, at 0.5 µM
  inhibition: -34.9%
[20]; cisplatin combination, at 5 µM
  inhibition: -2.7%
[20]; measured here: BGB IC40 combination 0.05 uM, at 0.05 µM
  inhibition: -29.5%
[20]; single agent, at 5 µM
  inhibition: 2.36%
[21]; at 0.5 µM
  inhibition: -1.53% (inactive)
[21]; cisplatin combo, at 5 µM
  inhibition: -22.8%
[21]; measured here: BGB IC40 combination, at 0.05 µM
  inhibition: -14.7%
[21]; [32]
  inhibition: -4%
[21]; single agent, at 5 µM
  inhibition: -18.5%
[22]; at 0.5 µM
  inhibition: -12.7% (inactive)
[22]; [30]
  inhibition: -33.3%
[22]; [31]
  inhibition: -4%
[22]; single agent, at 0.05 µM
  inhibition: 2.29%
[22]; single agent, at 5 µM
  inhibition: -29.9%
